Screening data: PubChem, several laboratories
HCT116 PTEN-null: growth suppressors of cells with PTEN tumor suppressor deletion; HCT116 PTEN-null viability, CellTiter-Glo, 60 h; hits give low values; viability, % at 10 µM; hit rate 1.2% among 140,000; AID 827;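 active = viability at or below a set limit, 4 SD under the median of all tested compounds, cut at about 3.7% in these data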;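 note: PTEN knockout HCT116 line with beta catenin targeted HCT116 as companion control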
p97 ATPase inh: blocks human p97 ATPase activity | inhibition, % at 8 µM | P55072 | hit rate 0.42% among 220,000 | recombinant p97 ATPase, Kinase-Glo ATP luminescence, 3 h; in the data active = inhibition above about 15%;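 note: 0% = DMSO vehicle and 100% = wells lacking enzyme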
HCT116 bCat-KO: beta-catenin-lacking colon tumor cell growth suppression; AID 818; hit rate 1.5% among 140,000; viability, % at 10 µM; HCT116 beta-catenin knockout viability, CellTiter-Glo, 60 h; hits give low values;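 active = viability at or under a set limit, the compound median less 4 SD, cut at about 6% in these data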;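 note: 0% = Hyamine 1622 control at 20 µM and 100% = untreated cell control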
Insulin prom inh: TRM-6 insulin promoter activity inhibition; TRM-6 cells (human fetal islet line), insulin promoter-eGFP reporter, imaging; reporter expression induced with tamoxifen; inhibition, % at 2 µM; hit rate 0.9% among 130,000;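 active = inhibition above the mean plus 3 SD, with well images judged a real hit on visual review, cut at about 60% in these data, passing the limit was not always enough; inconclusive = inhibition over the cutoff but images rejected on review; inactive = inhibition not above the cutoff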
L major viab: Leishmania major promastigote growth inhibition | Leishmania major promastigotes, resazurin fluorescence viability | inhibition, % at 10 µM | hit rate 9% among 200,000; in the data active = inhibition above about 50%;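 note: promastigotes grown with compound for 44 hours at 28 °C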
ROMK mod: human ROMK K+ channel modulation, primary screen; P48048; Tet-inducible ROMK, thallium flux fluorescence; actives lie on both sides; B-score at 10 µM; hit rate 2% among 130,000; AID 1918;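 active = signal ratio slope over the read window, or its plate-corrected B-score, at least 3 SD from the plate mean, either direction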;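 note: B-score of the F/F0 ratio slope over 7 to 12 s after thallium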
Target sequence (P48048 whole entry, looked up): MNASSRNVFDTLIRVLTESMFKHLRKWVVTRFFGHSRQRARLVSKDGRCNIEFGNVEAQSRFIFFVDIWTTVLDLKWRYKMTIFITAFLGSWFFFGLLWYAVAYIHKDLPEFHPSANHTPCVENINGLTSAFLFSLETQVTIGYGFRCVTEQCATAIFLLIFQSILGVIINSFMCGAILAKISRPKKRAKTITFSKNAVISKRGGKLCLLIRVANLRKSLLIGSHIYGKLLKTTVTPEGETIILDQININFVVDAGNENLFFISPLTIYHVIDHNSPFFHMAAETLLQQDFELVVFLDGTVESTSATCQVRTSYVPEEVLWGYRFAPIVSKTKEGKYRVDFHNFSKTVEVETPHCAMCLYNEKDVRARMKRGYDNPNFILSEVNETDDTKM
ROMK retest: confirmation of human ROMK potassium channel modulators; shares compounds with ROMK mod; ROMK thallium flux, fluorescence ratio; hits give low values; normalized thallium flux (F/F0 slope) at 10 µM; hit rate 54% among 3,000;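 active = Flux at 10 µM at least 3 SD below or above vehicle control mean in one or both replicates; inconclusive = no clear call, values can overlap the other calls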
* marks the source's active call; other numbers are inactive results. This is a sample that favours compounds with a hit; in the whole collection about 10% have one here.

What do the screens show for `O=C(NCCc1ccccc1F)C1CCCN1S(=O)(=O)c1ccc2ccccc2c1` (centres undefined)?
HCT116 PTEN-null: 94; p97 ATPase inh: 0; HCT116 bCat-KO: 93; Insulin prom inh: 40; L major viab: 57*; ROMK mod: -3.5*; ROMK retest: 0.056*

What do the screens show for `c1ccc(-c2nc(N3CCCCCC3)c3ccccc3n2)nc1`?
HCT116 PTEN-null: 3.4*; p97 ATPase inh: -1; HCT116 bCat-KO: 3.8*; L major viab: 101*; ROMK mod: -2.7*; ROMK retest: 0.059*

What do the screens show for `CCOC(=O)C1CCN(S(=O)(=O)c2cc(Br)cc3c2N(C(C)=O)C(C)C3)CC1` (centres undefined)?
HCT116 PTEN-null: 85; p97 ATPase inh: 2; HCT116 bCat-KO: 84; L major viab: -6

Results for CCC(C(=O)NCc1ccncc1)c1ccccc1 (centres undefined) ?
p97 ATPase inh: 2; Insulin prom inh: -17; L major viab: -4; ROMK mod: -0.1

Results for Cn1c(=S)n(C)c2ccccc21 ?
p97 ATPase inh: 4; Insulin prom inh: 42; L major viab: -4; ROMK mod: 0.69

Results for COc1ccccc1CNC(=O)C/C(C)=N/NC(=O)COc1ccc(C)cc1Br ?
HCT116 PTEN-null: 78; p97 ATPase inh: 1; HCT116 bCat-KO: 82; Insulin prom inh: -77; L major viab: -9; ROMK mod: 2.8*; ROMK retest: 0.078

How did N=c1c2c(ncn1Cc1ccco1)Oc1cc(O)ccc1C2c1ccccc1 (centres undefined) do in these assays?
p97 ATPase inh: 14

How did CCN(CC)S(=O)(=O)c1ccc(Cl)c(NC(=O)COC(=O)c2c(C)noc2C)c1 do in these assays?
HCT116 PTEN-null: 52; p97 ATPase inh: -6; HCT116 bCat-KO: 70; L major viab: 21

What do the screens show for `COc1ccc(N2CC(NC(=O)N3CCc4ccccc43)CC2=O)cc1OC` (centres undefined)?
p97 ATPase inh: 3; Insulin prom inh: 67; L major viab: 6; ROMK mod: -0.63

What do the screens show for `CC(C)=NNc1nc2c(c(=O)[nH]c(=O)n2C)n1CCc1ccccc1`?
p97 ATPase inh: 3; Insulin prom inh: 22; L major viab: 36; ROMK mod: -1.7*; ROMK retest: 0.073

How did C=CCOC(=O)C1=C[C@H](c2cn(C(C)=O)c3ccccc23)[C@@H](CCCO)[C@H](OCC)O1 do in these assays?
p97 ATPase inh: -2; L major viab: 12

What do the screens show for `CC(=O)Nc1ccc(Nc2cc(-c3ccccc3)nc3ncnn23)cc1`?
p97 ATPase inh: 1; Insulin prom inh: -14; L major viab: 9; ROMK mod: 0.048

Results for COc1ccc(N(C(=O)CCl)C(C(=O)NCCc2ccccc2)c2cccs2)cc1Cl (centres undefined) ?
HCT116 PTEN-null: 0.9*; p97 ATPase inh: 5; HCT116 bCat-KO: 1.8*; Insulin prom inh: -257; L major viab: 100*; ROMK mod: -3.3*; ROMK retest: 0.063*

How did CCOc1ccc(/C=C/[N+](=O)[O-])c2ccccc12 do in these assays?
HCT116 PTEN-null: 1.8*; p97 ATPase inh: -5; HCT116 bCat-KO: 2.0*; Insulin prom inh: 11; L major viab: 100*; ROMK mod: -3.8*; ROMK retest: 0.043*

What do the screens show for `CCN(CC)S(=O)(=O)c1ccc(C)c(NC(=O)Cn2cnc3cc([N+](=O)[O-])ccc3c2=O)c1`?
p97 ATPase inh: 1; Insulin prom inh: -61; L major viab: 72*; ROMK mod: 2.9*; ROMK retest: inconclusive

What do the screens show for `N#C/C(=C\c1ccc(Cl)cc1)C(=O)Nc1cccnc1`?
p97 ATPase inh: 2; ROMK mod: 0.14

How did O=C(Nc1ccc(S(=O)(=O)Nc2ncccn2)cc1)c1ccc2ncsc2c1 do in these assays?
p97 ATPase inh: 0

What do the screens show for `Cn1ncc(C(=O)Nc2ccc(Cl)cc2)c1C(F)(F)F`?
p97 ATPase inh: 4

Results for CCC(=O)N1CCc2cc(S(=O)(=O)N3CCN(c4ccccn4)CC3)ccc21 ?
HCT116 PTEN-null: 85; p97 ATPase inh: 4; HCT116 bCat-KO: 83; Insulin prom inh: -43; L major viab: -3; ROMK mod: 3.6*; ROMK retest: 0.09

What do the screens show for `COc1cccc(C(c2nnnn2Cc2ccccc2)N2CCN(C3CCCC3)CC2)c1OC` (centres undefined)?
HCT116 PTEN-null: 72; p97 ATPase inh: -7; HCT116 bCat-KO: 67; Insulin prom inh: 18; L major viab: 98*; ROMK mod: -4.8*; ROMK retest: 0.054*

How did CCOC(=O)c1c(NC(=O)CSc2nc3ccccc3o2)sc(C(C)=O)c1C do in these assays?
HCT116 PTEN-null: 67; p97 ATPase inh: 1; HCT116 bCat-KO: 77; Insulin prom inh: -54; L major viab: -3; ROMK mod: -3.3*; ROMK retest: 0.059*

How did O=C1ON=C(c2ccccc2)/C1=C\c1ccco1 do in these assays?
p97 ATPase inh: 3

What do the screens show for `Cc1cccc2nc(-c3ccccc3)nc(N[C@@H](CO)c3ccccc3)c12`?
HCT116 PTEN-null: 42; p97 ATPase inh: 6; HCT116 bCat-KO: 53; Insulin prom inh: -55; L major viab: 46; ROMK mod: -1.2

How did [O-]/[N+](=C/c1ccc(F)cc1)c1ccccc1 do in these assays?
HCT116 PTEN-null: 91; p97 ATPase inh: 7; HCT116 bCat-KO: 94; Insulin prom inh: -19; L major viab: 2; ROMK mod: -0.48

How did CC[C@H](C)[C@H](NC(N)=O)C(=O)Nc1ccc(NC(C)=O)cc1 do in these assays?
p97 ATPase inh: 4; ROMK retest: 0.082

Results for CS/C(Nc1cc(Cl)ccc1Cl)=C(/C#N)C(=O)c1ccco1 ?
p97 ATPase inh: 11; ROMK retest: 0.051*

How did CC(C)(C)C1CCc2c(sc(NC(=O)C3CC=CCC3C(=O)O)c2C#N)C1 (centres undefined) do in these assays?
HCT116 PTEN-null: 86; p97 ATPase inh: -6; HCT116 bCat-KO: 87; Insulin prom inh: -4; L major viab: -6; ROMK mod: -3.5*; ROMK retest: inconclusive

How did Fc1ccc(-c2cnn3c(-c4cccs4)ccnc23)cc1 do in these assays?
p97 ATPase inh: -1; Insulin prom inh: -125; L major viab: 4; ROMK mod: -2.3*; ROMK retest: 0.063*

Results for COc1ccccc1C/C(N)=N/OC(=O)c1ccc2c(c1)OCO2 ?
p97 ATPase inh: 1; Insulin prom inh: -60; L major viab: 25; ROMK mod: -3.1*; ROMK retest: 0.072

How did COc1cccc(/C=N/NC(=O)CNC(=O)c2ccc(S(=O)(=O)N3CCCC3)cc2)c1OC do in these assays?
p97 ATPase inh: 4; Insulin prom inh: 27; L major viab: 7; ROMK mod: -0.52

Results for COC(=O)c1ccc(NC(=O)c2sc3nc(-c4ccccc4)cn3c2C)cc1 ?
HCT116 PTEN-null: 57; p97 ATPase inh: 1; HCT116 bCat-KO: 61; L major viab: 13; ROMK retest: inconclusive
